From PubChem BioAssay AID1159580 (chemical genetic matrix, 2015)
Several values for one entry are separate records, joined by “and”; a condition that tells them apart may be missing. Equal values may be shown once. The campaign covered roughly 5,500 compounds. About 2,000 (36%) were called active. Not shown: some 18% with an inconclusive outcome. Rule as the data show it: active = normalized growth mostly below about 0.91 (no sharp cut-off); inconclusive = no clear call, values can overlap the other calls; inactive = mostly above about 0.92. The list shows a part of the results.

Assay: chemical genetic growth profiling, strain panel (AID 1159580);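 also: tested at 20 µM; growth read once vehicle control cultures reached saturation at 30 °C; 1 = growth at the plate median or of vehicle wells; lower values mean less growth of the strain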
Conditions: S. cerevisiae deletion strains, growth OD

Measured: normalized growth

COC1C(O)C(O)C(O)[C@@H](O)C1O (some centres undefined)
inactive: locus YAL013W, strain DEP1, active compounds read low 1.01 | locus YAL021C, strain ccr4, active compounds read low 0.967 | locus YAL026C, strain drs2, active compounds read low 0.978 | locus YAL030W, strain snc1, active compounds read low 0.976 | locus YBL061C, strain skt5, active compounds read low 0.971 | locus YBR009C, strain hhf1, active compounds read low 0.98 | locus YBR021W, strain FUR4, active compounds read low 1.03 | locus YBR023C, strain chs3, active compounds read low 0.966 | locus YBR171W, strain sec66, active compounds read low 0.978 | locus YBR229C, strain ROT2, active compounds read low 1.01 | locus YBR231C, strain swc5, active compounds read low 0.978 | locus YBR279W, strain paf1, active compounds read low 0.982 | locus YCL011C, strain gbp2, active compounds read low 0.976 | locus YCL016C, strain dcc1, active compounds read low 0.968 | locus YCL029C, strain bik1, active compounds read low 1.02 | locus YCL061C, strain MRC1, active compounds read low 0.97 | locus YCL069W, strain vba3, active compounds read low 0.98 | locus YCR088W, strain abp1, active compounds read low 0.976 | locus YDL005C, strain med2, active compounds read low 0.949 | locus YDL035C, strain GPR1, active compounds read low 1.02 | locus YDL074C, strain BRE1, active compounds read low 1.06 | locus YDL101C, strain DUN1, active compounds read low 1.01 | locus YDL134C, strain PPH21, active compounds read low 1 | locus YDL185W, strain tfp1, active compounds read low 1.01 | locus YDL192W, strain arf1, active compounds read low 1.03 | locus YDR001C, strain nth1, active compounds read low 0.964 | locus YDR069C, strain doa4, active compounds read low 0.981 | locus YDR101C, strain arx1, active compounds read low 1.04 | locus YDR137W, strain rgp1, active compounds read low 0.98 | locus YDR150W, strain NUM1, active compounds read low 1.01 | locus YDR159W, strain sac3, active compounds read low 1.06 | locus YDR162C, strain NBP2, active compounds read low 1.01 | locus YDR195W, strain ref2 1.01 | locus YDR297W, strain sur2, active compounds read low 0.977 | locus YDR318W, strain mcm21, active compounds read low 1.02 | locus YDR334W, strain swr1, active compounds read low 0.966 | locus YDR335W, strain msn5, active compounds read low 0.972 | locus YDR388W, active compounds read low 1.02 | locus YDR392W, strain spt3, active compounds read low 0.909 | locus YDR502C, strain sam2, active compounds read low 1.05 | locus YEL003W, strain gim4, active compounds read low 0.974 | locus YEL037C, strain rad23, active compounds read low 0.968 | locus YEL061C, strain CIN8 (second series), active compounds read low 0.971 | locus YEL061C, strain CIN8, active compounds read low 1.01 | locus YER015W, strain faa2, active compounds read low 0.984 | locus YER016W, strain bim1, active compounds read low 0.977 | locus YER110C, active compounds read low 1.02 | locus YER111C, strain swi4, active compounds read low 0.961 | locus YER155C, strain BEM2 (second series), active compounds read low 0.971 | locus YER155C, strain BEM2, active compounds read low 1.01 | locus YER167W, strain BCK2, active compounds read low 1.01 | locus YFR010W, strain ubp6, active compounds read low 0.951 | locus YGL078C, strain dbp3, active compounds read low 1.02 | locus YGL086W, strain mad1, active compounds read low 1.05 | locus YGL167C, strain pmr1, active compounds read low 0.977 | locus YGL173C, strain kem1, active compounds read low 0.964 | locus YGL227W, strain vid30, active compounds read low 0.973 | locus YGL240W, strain doc1, active compounds read low 1 | locus YGL248W, strain PDE1, active compounds read low 1.01 | locus YGL253W, strain hxk2, active compounds read low 0.966 | locus YGR078C, strain PAC10, active compounds read low 1 | locus YGR135W, strain pre9, active compounds read low 1.01 | locus YGR252W, strain gcn5, active compounds read low 0.972 | locus YHR013C, strain ard1, active compounds read low 0.948 | locus YHR027C, strain rpn1, active compounds read low 0.999 | locus YHR030C, strain SLT2, active compounds read low 0.999 and 0.933 | locus YHR079C, strain IRE1 (second series), active compounds read low 1.03 | locus YHR079C, strain IRE1, active compounds read low 0.925 | locus YHR094C, strain hxt1, active compounds read low 1.04 | locus YHR129C, strain ARP1, active compounds read low 1.01 | locus YHR142W, strain chs7, active compounds read low 0.928 | locus YHR200W, strain rpn10, active compounds read low 1.03 | locus YIL066C, strain RNR3, active compounds read low 1.01 | locus YIL073C, strain SPO22, active compounds read low 1.09 | locus YIL125W, strain kgd1, active compounds read low 1.01 | locus YIR030C, strain dcg1, active compounds read low 1.02 | locus YJL092W, strain hpr5, active compounds read low 0.975 | locus YJL095W, strain BCK1 (second series), active compounds read low 0.975 | locus YJL095W, strain BCK1, active compounds read low 1 | locus YJL115W, strain asf1, active compounds read low 0.971 | locus YJL129C, strain trk1, active compounds read low 0.938 | locus YJL134W, strain LCB3, active compounds read low 0.999 | locus YJL154C, strain vps35, active compounds read low 0.964 | locus YJL164C, strain tpk1, active compounds read low 0.974 | locus YJL166W, strain qcr8, active compounds read low 0.98 | locus YJL168C, strain set2, active compounds read low 1.02 | locus YJL187C, strain SWE1 (second series), active compounds read low 1.01 | locus YJL187C, strain SWE1, active compounds read low 0.977 | locus YJR043C, strain POL32, active compounds read low 0.989
